# Source: PubChem BioAssay AID624484 (NMMLSC, 2012)
# The other results are listed elsewhere or left out. Calls of active or inactive are those of the source.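 The calls were made as follows: active = compounds whose half-maximal effective concentration is below 100 µM; inactive = the rest.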
# Assay: empty-vector K562 compound effect – cell-based, flow cytometry, cherry pick set 2, counter-screen for ABCB6 inhibitor project, dose response (AID 624484)
# Settings: K562 empty-vector cells, 1 h; series mostly up to 100 µM
smiles,measurement,value
Cc1ccc(CS(=O)(=O)c2ncc(Cl)c(C(=O)Nc3nnc(C)s3)n2)cc1,outcome,inactive
